# Screens: PubChem BioAssay, Broad Institute
# HSF1 inhib = HSF1 inhibition; activity change, negative = inhibition, % at 7.5 µM (by protocol); 0.77% of 300,000 active; NIH3T3-HGL HSE-luciferase, MG132-induced, luminescence 8 h; active compounds read low;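 active means more than half of replicate wells show activity change below -50%, luminescence cut by over half; inconclusive means some wells, but at most half, below -50%; inactive means no replicate well below -50%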;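 further: luciferase reports HSF-1 transcriptional activity via heat shock element; 0% = median of DMSO wells and -100% = zero luminescence signal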
# esBAF inh = SWI/SNF esBAF complex inhibition. reporter increase, % at 12.5 µM. mouse ES cells, Bmi1-luciferase knock-in reporter, 24 h; 100% = twice the neutral-well signal. 2% of 350,000 active; in the data active means activation above about 40%; inconclusive means no clear call, values can overlap the other calls;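 further: 0% = median of the plate's neutral control wells and 100% = double that signal; a rise in the Bmi1 reporter signal indicates esBAF inhibition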
# Wnt bcat act = activators of Wnt/beta-catenin signaling | Wnt/beta-catenin reporter cell assay, activator, plate reader | activation, % at 9.35 µM | 1.2% of 300,000 active; in the data active means activation above about 30%, passing the limit was not always enough; inconclusive means no clear call, values can overlap the other calls;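 further: 0% = neutral control wells and 100% = positive control wells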
# MITF TRPM1 HTS = increases MITF-driven TRPM1 promoter luciferase signal | SK-MEL-5 TRPM1-promoter luciferase, 24 h; % of positive control, neutral wells = 0 | activation, % at 12.5 µM | 0.75% of 300,000 active | AID 588334;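 active means mean activation of at least 80% with every replicate also reaching 80%; inconclusive means mean reaches 80% but some replicate falls short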;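 further: 0% = neutral control wells and 100% = parthenolide positive control wells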
# HSF-1 act = increases HSF-1 driven luciferase reporter signal; activation, % at 9 µM; 1.7% of 300,000 active; AID 504408; NIH3T3-HGL HSF-1 luciferase reporter, MG132, 8 h; 100% = twice DMSO control signal;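 active means mean replicate activation of at least 50% with a set share of replicates each reaching 50%; inconclusive means only one of those two conditions met; inactive means mean below 50% and too few replicates reaching it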;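 further: 0% = median of the neutral control wells and 100% = twice that signal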
# Starred values were filed as active, the others as inactive; ? = inconclusive; nt = no result shown. The list is not random: actives were taken first. Their share in the collection is about 3.8%.
SMILES,HSF1 inhib,esBAF inh,Wnt bcat act,MITF TRPM1 HTS,HSF-1 act
Cc1nc2nc(-c3cccs3)[nH]c2cc1Br,29,27,66*,nt,63*
COc1ccc(/C=C/C(=O)c2cc(Br)ccc2O)cc1OC,28,nt,0,17,66*
C/C(=N\NC(=O)c1ccc2c(c1)OCO2)c1ccc(NS(C)(=O)=O)cc1,1,51*,3,21,18
CCOC(=O)C1CCN(C(=O)c2ccc(C)c(S(=O)(=O)N3CCCC3)c2)CC1,2,-1,3,10,-1
CN(CC(=O)Nc1ccccc1Br)C(=O)c1cccn1C,-67*,0,-3,4,-74
CCC(=O)N(C)C[C@@H]1Oc2cc(-c3cncnc3)ccc2S(=O)(=O)N([C@@H](C)CO)C[C@@H]1C,nt,-3,nt,nt,nt
CCC(=O)NNC(=O)CCC(=O)Nc1ccc(C)cc1C,-7,8,-7,19,2
COc1ccc(/C=C2\CCn3c2nc2cc(C(=O)O)ccc2c3=O)cc1OC,2,2,-1,15,-11
CCn1cc(C2=NOC(C(=O)Nc3ccc4c(c3)OCO4)C2)c(C)n1 (stereo not given),5,3,-3,2,-4
CC(=O)c1c(C(C)=O)c(C)n(-c2cccc([N+](=O)[O-])c2)c1C,1,nt,-2,12,-10
C[C@@H]1CN([C@H](C)CO)C(=O)c2cc(NS(=O)(=O)c3ccc(Cl)cc3)ccc2O[C@@H]1CN(C)Cc1ccncc1,nt,-5,nt,nt,nt
COc1cccc(Oc2nnnn2-c2ccccc2)c1,7,58*,nt,nt,-3
CCc1ccccc1NC(=O)NC1CCCCC1,3,-7,nt,-7,-5
CC(C(=O)Nc1ccc2c(c1)OCCO2)n1nnc(-c2ccccc2)n1 (stereo not given),-10,nt,-6,13,-3
Clc1ccc(C=NN2CCCCCC2)cc1Cl,nt,nt,56*,56,nt
Cc1ccc(-n2cc(-c3ccc([N+](=O)[O-])cc3)[nH]c2=S)c(C)c1,28,nt,-2,-1,?
COc1ccc(CC(N)c2csc(NC(=O)c3cc(C(C)(C)C)oc3C)n2)cc1 (stereo not given),nt,53*,-3,nt,nt
O=C(/C=C/c1cccs1)c1ccc([N+](=O)[O-])cc1,-3,0,-8,22,-25
CC(=O)N(Cc1ccco1)c1nc(C(=O)Nc2ccc(Cl)cc2)c(C)s1,15,nt,21,19,53*
COc1cccc(-c2c(C#N)c(N)nc3c2c(C)nn3-c2ccccc2)c1O,52,6,1,-4,63*
COc1ccc(/C=C2\CCn3c2nc2ccccc2c3=O)cc1OC,14,43*,nt,94*,9
Cc1cc(-c2onc(C)c2C(N)=O)no1,-6,0,38*,-10,-4
Cc1ccc(-n2nnnc2SCC(N)=O)c(C)c1,-18,-2,nt,12,11
CCn1c(CSc2nc3ccccc3s2)nnc1SCC(=O)c1ccc(O)cc1O,-4,6,nt,4,20
Cc1ccc(S(=O)(=O)N[C@H]2C=C[C@H](CC(=O)NCCCN(C)C)O[C@H]2CO)cc1,nt,1,nt,nt,nt
SMILES,HSF1 inhib,esBAF inh,Wnt bcat act,MITF TRPM1 HTS,HSF-1 act
O=C(NCCc1ccccc1)c1ccc(Cl)cc1[N+](=O)[O-],7,62*,8,57,7
CC(OC(=O)/C=C/c1ccc2ccccc2n1)C(=O)N(C)c1ccccc1 (stereo not given),nt,47*,-26,-9,nt
O=C(C[C@H]1C[C@H]2c3cc(NS(=O)(=O)c4ccccc4)ccc3O[C@H]2[C@H](CO)O1)NC1CCCCC1,nt,3,nt,nt,nt
COc1ccccc1CN1CC(C(=O)N2CCCCO2)CCC1=O (stereo not given),11,38,19,55,23
O=C(Nc1ccc(CN2CCOCC2)cc1)c1cccc(F)c1,6,4,nt,88*,2
C=CCn1c(=NC(=O)c2cccc(N3C(=O)CCC3=O)c2)sc2cccc(OC)c21,-8,-5,1,11,-30
COc1ccc(-c2cc(C(F)(F)F)nc(S(=O)(=O)CCCC(=O)Nc3cccc(O)c3)n2)cc1OC,186,nt,-9,nt,260*
CSCCC(NS(=O)(=O)c1cccs1)C(=O)NCc1ccccc1 (stereo not given),-52*,nt,-1,-2,-57
O=C(Nc1ccccc1)C1=C[C@@H](c2ccc3c(c2)OCO3)C[C@@H](OCCCCO)O1,-36,67*,22,73,-39
COC(=O)[C@@H]1[C@@H](CO)[C@@H]2Cn3c(ccc(C4=CCCCC4)c3=O)[C@@H]2N1C(=O)C1CCCC1,nt,-1,nt,nt,nt
C[C@@H]1CCCCO[C@H](CN(C)S(=O)(=O)c2ccccc2)[C@H](C)CN([C@H](C)CO)C(=O)c2cc(NS(=O)(=O)c3ccccc3)ccc2O1,nt,0,nt,nt,nt
CCCNC(=O)N(C)C[C@@H]1Oc2cc(-c3cncnc3)ccc2S(=O)(=O)N([C@H](C)CO)C[C@H]1C,nt,-4,nt,nt,nt
Cc1ccc(S(=O)(=O)Nc2ccc3c(c2)C(=O)N([C@H](C)CO)C[C@@H](C)[C@H](CN(C)C(=O)Nc2c(C)noc2C)OCCCC[C@@H](C)O3)cc1,nt,2,nt,nt,nt
Cc1ccc(NC(=O)COC(=O)C2=COCCO2)cc1,1,5,nt,0,4
Cc1ccc(S(=O)(=O)NCC[C@H]2CC[C@@H](NC(=O)c3cccc(F)c3)[C@@H](CO)O2)cc1,nt,2,nt,nt,nt
Cc1ccc(-c2ccc([C@H]3[C@@H](CO)N4CCCCN(S(=O)(=O)c5ccccc5C)C[C@H]34)cc2)cc1,nt,-1,nt,nt,nt
CC(C)(C)N=Cc1cc(-c2ccccc2)sc1O,22,74*,63*,nt,43
CCc1ccc(C(=O)COC(=O)c2cccs2)cc1,26,34,62*,?,23
O=C(O)c1ccccc1-c1ccc(/C=C2\SC(=O)N(c3ccccc3)C2=O)o1,0,56*,13,nt,3
CCc1nnc(NC(=O)CSc2ccc(-c3ccc(-n4cccn4)cc3)nn2)s1,1,nt,28,82*,12
CCOC(=O)c1ccc(NC(=O)N2CCCCC2)cc1,16,38,nt,101*,44
Cn1cc(C(=O)N/N=C/C(Br)=C\c2ccccc2)ccc1=O,65,6,nt,-25,87*
O=C(O)COn1c(-c2ccc(Cl)cc2)nc2ccc(Cl)cc21,63,nt,13,57,92*
O=C1c2cccc3c([N+](=O)[O-])ccc(c23)C(=O)N1c1ccc(Cl)cn1,47,-2,nt,-32,38
CC(=O)c1ccc(NC(=O)CCc2nnc3ccc(N4CCCC4)nn23)cc1,18,57*,10,43,10
O=C(NC1CCC1)[C@H]1[C@H](CO)[C@H]2Cn3c(ccc(-c4ccc(F)cc4)c3=O)[C@H]2N1Cc1ccccn1,nt,-2,nt,nt,nt
CC(=O)C1=C(c2cccc([N+](=O)[O-])c2)N(C(C)=O)n2c(C)nnc2S1,9,nt,75*,0,-3
Cc1cc(N=Nc2ccccc2)cc(C)c1NC(=O)C(F)(F)F,nt,nt,43*,107*,nt
Clc1cccc(Cl)c1/C=N\Nc1nccs1,136,6,nt,-5,142*
